Screening results: PubChem BioAssay, National Center for Advancing Translational Sciences (NCATS)
JMJD2A Tudor: inhibitors of human JMJD2A Tudor domain; Potency, µM (series often up to 114 µM), inactives show at the top dose activity change, negative = inhibition, most hits filed as inhibitors; AlphaScreen JMJD2A-Tudor / H3K4me3 peptide binding; O75164; 390,000 tested, 4.4% active; further: on the % scale 0 is the no-effect control and ±100 the full control effect; nearly all actives have a fitted effect of over 50% in size
Sfp inh: blocks B. subtilis Sfp PPTase activity; Q9F4F7; AID 1490; Potency, µM, for inactives: largest response in the series, negative = inhibition, usual class: inhibitors; 310,000 tested, 3.5% active; Biochemical Sfp PPTase activity, qHTS;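 further: the enzyme is Sfp with the accession as filed and its product quenches rhodamine fluorescence; 0% = enzyme reaction without inhibitor and -100% = no enzyme wells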
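After 15 min at room temperature with compound, 15 nM Sfp received 5 uM rhodamine-CoA plus 12.5 uM BHQ-2-ybbR (50 mM Hepes pH 7.6, 10 mM MgCl2). Rate came from the fluorescence difference over 30 min, ex 525/em 598 nm.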
BAZ2B inh: blocks human BAZ2B | AlphaScreen BAZ2B-H3K14Ac peptide displacement | Potency, µM (doses to about 114 µM), inactives show top-dose activity change, negative = inhibition, hits mostly inhibitors | Q9UIF8 | 360,000 tested, 4.4% active; further: on the % scale 0 is the no-effect control and ±100 the full control effect; nearly all actives have a fitted effect of over 60% in size
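Multi-concentration screen (max 110 uM) measuring displacement of acetylated histone H3 peptide from BAZ2B by AlphaScreen, using 50 nM protein, 50 nM peptide and 10 ug/mL streptavidin donor plus Ni-chelate acceptor beads.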
G9a inh: inhibitors of human histone lysine methyltransferase G9a | Q96KQ7 | Potency, µM (series often up to 102 µM), for the others: at the highest dose activity, negative = inhibition, hits mostly inhibitors | 350,000 tested, 8.8% active | G9a H3K9 monomethylation, AlphaScreen, 2 h; further: on the % scale 0 is the no-effect control and ±100 the full control effect; nearly all actives have a fitted effect of over 75% in size
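AlphaScreen detection with an anti-monomethyl H3K9 antibody quantified product after a 2 h room-temperature reaction containing 500 nM biotinylated H3K9 peptide, 20 µM SAM and 20 nM enzyme, which had been preincubated 15 min with compound.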
L3MBTL1 block: blocks human L3MBTL1. 230,000 tested, 0.66% active. AlphaScreen L3MBTL1–H3K9me1 peptide binding. Q9Y468. Potency, µM (titrated, usually from 57.1 µM), for the others: at the highest dose activity, negative = inhibition, hits mostly inhibitors; further: on the % scale 0 is the no-effect control and ±100 the full control effect; nearly all actives have a fitted effect of over 60% in size
Target sequence (Q9Y468 whole entry, looked up): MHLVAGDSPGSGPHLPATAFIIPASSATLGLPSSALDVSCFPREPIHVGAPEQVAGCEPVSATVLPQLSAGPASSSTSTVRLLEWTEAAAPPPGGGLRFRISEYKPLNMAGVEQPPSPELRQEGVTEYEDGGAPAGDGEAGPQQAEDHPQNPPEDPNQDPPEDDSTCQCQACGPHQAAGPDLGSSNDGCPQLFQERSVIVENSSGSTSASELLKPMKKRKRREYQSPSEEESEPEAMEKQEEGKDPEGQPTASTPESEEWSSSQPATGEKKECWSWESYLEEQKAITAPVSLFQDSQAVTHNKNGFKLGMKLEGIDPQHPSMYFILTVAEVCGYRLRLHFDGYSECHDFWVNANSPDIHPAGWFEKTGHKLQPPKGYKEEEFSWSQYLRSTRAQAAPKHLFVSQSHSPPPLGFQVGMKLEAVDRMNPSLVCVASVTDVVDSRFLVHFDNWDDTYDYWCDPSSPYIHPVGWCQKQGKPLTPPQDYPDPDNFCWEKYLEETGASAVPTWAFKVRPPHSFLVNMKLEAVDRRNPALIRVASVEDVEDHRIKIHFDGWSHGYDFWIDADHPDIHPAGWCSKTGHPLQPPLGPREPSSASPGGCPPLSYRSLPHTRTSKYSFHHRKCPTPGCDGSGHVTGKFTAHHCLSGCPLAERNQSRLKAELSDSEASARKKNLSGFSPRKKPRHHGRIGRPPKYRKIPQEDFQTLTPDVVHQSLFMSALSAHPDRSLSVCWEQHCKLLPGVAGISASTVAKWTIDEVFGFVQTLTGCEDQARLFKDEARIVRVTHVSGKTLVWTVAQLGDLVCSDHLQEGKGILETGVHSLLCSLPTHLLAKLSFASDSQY
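Read-out is AlphaScreen signal from streptavidin donor and nickel chelate acceptor beads (10 ug/mL final each) bridging L3MBTL1 (50 nM) and biotinylated K9-monomethylated H3(1-15) peptide (75 nM), after 30 min compound exposure at room temperature.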
HP1b chromo inh: HP1-beta chromodomain-methylated histone interaction inhibition; 390,000 tested, 0.56% active; Potency, µM (doses to about 114 µM), without a hit: at the top dose activity change, negative = inhibition, hits mostly inhibitors; AlphaScreen HP1-beta / biotin-H3K9me3 peptide binding; P83916; further: nearly all actives have a fitted effect of over 70% in size
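HP1-beta protein (50 nM final) preincubated 30 min at room temperature with biotinylated H3(1-18)K9me3 peptide (50 nM) in PBS pH 7.4, 0.01% Tween-20, then compound added for 30 min. AlphaScreen streptavidin donor/nickel chelate acceptor beads (10 ug/mL final), 30 min dark, luminescence read.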
* = called active by the depositor; ? = inconclusive; . = not tested or not shown; [ ] = remark or other dose. A selection: hits, their analogues and other compounds. The true share with any hit is near 12%. The call rests on the fitted dose curve; in most records, active means well fitted curve in the direction sought with a large enough effect; inconclusive means small, poorly fitted or top-dose-only effect, or another doubt; inactive means no such curve, though single readings can be large; an effect the other way counts as inactive or inconclusive. Potency means the concentration at half of the fitted maximal effect.

SMILES | JMJD2A Tudor | Sfp inh | BAZ2B inh | G9a inh | L3MBTL1 block | HP1b chromo inh
CN(C)C(CNC(=O)c1ccc(C2SCCS2)cc1)c1ccccc1 (stereo not given) | ? | 4% | -23% | 50µM* | . | -12%
N#CC(C(=O)c1ccco1)c1ccccn1 (stereo not given) | -24% | 19% | 4% | 35µM* | 1% | 17%
CN(C)CCCN(C(=O)c1ccc([N+](=O)[O-])o1)c1nc2cc3c(cc2s1)OCO3 | -30% | -4% | -33% | 56µM* | . | 0%
O=C1CN(C(=O)COc2ccc(Br)cc2Br)c2ccccc2N1 | -7% | 1% | -13% | -36% | . | 25%
CN(Cc1ccc([N+](=O)[O-])cc1)c1ccccc1 | ? | . | . | . | . | -14%[57 µM]
Cc1ccc2[nH]c(=O)c(CN(C(=O)c3cccc(Cl)c3)C(C)(C)C)cc2c1 | -13% | . | -4% | -19%[59 µM] | . | 22%
COc1cccc(/C=C2\SC(=S)N(NS(=O)(=O)c3ccccc3)C2=O)c1OC | ? | -14% | -38% | 40µM* | . | 0%
Cc1nnc(N2C(=O)C(O)=C(C(=O)c3ccco3)C2c2cccc3ccccc23)s1 (stereo not given) | -24% | ? | -26% | 50µM* | . | 0%
CCOC(=O)c1c(NC(=O)c2cccs2)sc(C(=O)N(C)C)c1C | -8% | ? | 2% | ? | . | -13%
CC(=O)c1cccc(Nc2ccc3cc(S(=O)(=O)N4CCCC4)ccc3n2)c1 | 1% | . | 3% | ? | . | 55%
CC(C(=O)NC1C=CS(=O)(=O)C1)N1C(=O)/C(=C/c2cccc(Cl)c2)SC1=S (stereo not given) | ? | -8% | ? | 25µM* | . | -22%
COc1ccc(CNC(=O)[C@H](C)NC(=O)[C@@H]2Cc3ccccc3CN2)cc1 | -9% | -2% | ? | 71µM* | . | 19%
COCCNC(=S)N/N=C(\C)CCc1ccc2c(c1)OCO2 | -30% | 40µM* | -39% | 50µM* | 10% | -4%
COc1ccc(N2CCN(S(=O)(=O)c3ccc(OC)c(C(=O)N4CCCC4)c3)CC2)cc1 | -6% | 6% | -6% | 79µM* | . | 11%
CCCCCCCCCCCCCCCCCC(=O)OCC(C)O (stereo not given) | . | -11% | . | 25µM* | . | .
O=C(CC1(O)C(=O)Nc2ccccc21)c1cccc(-n2cccc2)c1 (stereo not given) | ? | 4% | 50µM* | ? | -5%[11.4 µM] | 0%
COc1ccc(OC)c(NC(=O)c2cn(C)c(=O)c3cc(OC)c(OC)cc23)c1 | -16% | 21% | -36% | 40µM* | 11% | 8%
C[C@@H](C1[C@@H](O)CC2C3C=CC4C[C@@H](O)CC[C@]4(C)[C@H]3CC[C@@]21C)[C@@H]1CCCCN1 (stereo not given in full) | . | 4% | . | . | . | .
CCN(CC)CCn1c(O)c(N=O)c2ccccc21 | -12% | 8% | -1% | -43% | 6% | 16%
COC(=O)c1ccc2c(=O)n(Cc3ccco3)c(SCC(=O)Nc3cc(C)on3)nc2c1 | -22% | ? | -30% | -32% | 4%[11.4 µM] | 34%
Cc1ccccc1C1=C/C(=C(\SS/C(C(=O)c2ccc(OCC(=O)O)c(Cl)c2Cl)=C2\C=C(c3ccccc3C)SS2)C(=O)c2ccc(OCC(=O)O)c(Cl)c2Cl)SS1 | 28µM* | . | . | . | . | 20µM*
Cc1ccc(C)c(-c2[nH]c3c(c2-c2c(-n4cccc4)n(C)c(=O)[nH]c2=O)c(=O)[nH]c(=O)n3C)c1 | -7% | . | -10% | -7%[59 µM] | . | 27%
CC1=C(C(=O)Nc2ccccc2)C(c2ccccn2)n2ncnc2N1 (stereo not given) | -3% | 9% | -10% | 8%[59 µM] | . | 26%
O=c1c(O)c(-c2ccc(O)c(O)c2)oc2c(OC[C@@H]3O[C@@H](O)[C@@H](O)[C@H](O)[C@H]3O)c(O)cc(O)c12 | . | 56µM* | . | . | . | .
CCOC(=O)c1c(N)sc(N)c1C(=O)OCC | ? | ? | 50µM* | 3.2µM* | -8% | 8.9µM*
SMILES | JMJD2A Tudor | Sfp inh | BAZ2B inh | G9a inh | L3MBTL1 block | HP1b chromo inh
CC(=O)N1CCC(N(CCN2CCOCC2)C(=S)Nc2ccc(C)cc2C)CC1 | 3% | 15% | -3% | 1%[59 µM] | . | 42%
C=CCNCCCOc1ccc(Cl)cc1Br | 10µM* | -7% | -34% | ? | 7% | 4%
Cc1ccc(C)c(-c2nn(-c3cc(N4CCN(CCO)CC4)ccc3[N+](=O)[O-])c(=O)c3ccccc23)c1 | 35µM* | -26% | 45µM* | 40µM* | -15% | ?
Cc1ccc(C(=O)c2oc3ccccc3c2NC(=O)COc2ccccc2C)cc1 | 3% | . | 3% | 23%[59 µM] | . | 38%
Cc1ccc2cc(C(c3nnnn3C3CCCC3)N(Cc3cccnc3)Cc3ccco3)c(=O)[nH]c2c1 (stereo not given) | ? | 10µM* | -37% | 20µM* | 29%[11.4 µM] | 17%
O=C(CC1N=C2c3ccccc3N=C(SCc3ccccc3Cl)N2C1=O)NCc1cccs1 (stereo not given) | -24% | . | -13% | 4%[59 µM] | . | -7%
CCCCn1c(=O)c2oc3ccccc3c2n(Cc2ccc(OC)cc2)c1=O | 3% | . | -26% | 4%[59 µM] | . | 41%
COc1ccc2[nH]c(C)c(CCNC(=S)Nc3cccc(C)c3C)c2c1 | 56µM* | 29% | 35µM* | ? | -3% | ?
CCOc1cc(/C=C2/C(=N)N3N=C(C)SC3=NC2=O)ccc1OS(=O)(=O)c1ccc(C)cc1 | -22% | 4% | 8% | 2% | . | 1%
O=C(Nc1ccccc1)N1CCN(C(=O)c2nsc3ccccc23)CC1 | -13% | . | 1% | -4%[59 µM] | . | 19%[57 µM]
COc1cccc(C2=Nn3c(nnc3-c3ccccc3OC)SC2)c1 | 79µM* | ? | . | . | . | .
CCOC(=O)C1=C(C)NC(=O)NC1c1ccc(N(CC)CC)cc1 (stereo not given) | ? | 7% | -37% | 45µM* | . | 10%
CN1CCc2nc3sc(C(=O)C45CC6CC(CC(C6)C4)C5)c(N)c3cc2C1 | -26% | 16% | ? | 2.2µM* | -5% | -77%
CC1(C)CC(Nc2ccc(Nc3ccccc3)cc2)CC(C)(C)N1 | 45µM* | 20µM* | 35µM* | ? | ? | ?
CSc1nsc(SCC(=O)Nc2ccc(Cl)c(C(=O)O)c2)n1 | -4% | 2% | -12% | 50µM* | . | 5%
O=C1c2ccccc2C(=O)N1c1cncc2ccccc12 | -28% | . | . | . | . | .
Cc1ccc(-c2csc3nc4c5ccccc5c(NCCCN(C)C)nn4c(=O)c23)cc1 | 5% | ? | 13% | 35µM* | 40% | -20%
CCN(CC)C1=CC2=CC(=C(C#N)C#N)CCC2CC1 (stereo not given) | -15% | -4% | -18% | -26%[59 µM] | -2% | 16%
Cc1c(Cl)cnc(NC(=O)COC(=O)C(NC(=O)c2ccco2)C(C)C)c1Cl (stereo not given) | ? | -21% | ? | ? | 6%[11.4 µM] | 20%
O=C(O)c1ccc(N/N=C/C(Br)=C/c2ccccc2)cc1 | ? | ? | -34% | 50µM* | -19% | -3%
O=C(NCc1cccs1)C1CCN(C(=O)N2CCOc3ccc(Cl)cc32)CC1 | -34% | . | ? | ? | . | 11%
Cc1ccc(CCNC(=O)c2ccc(Cn3c(=O)c4cccn4c4cccnc43)cc2)cc1 | -29% | . | -16% | 6%[59 µM] | . | 22%
